Counter-ions that a name gives are not always drawn.

The subject of experiment [1] is S. cerevisiae SK1 pCDA2-eGFP (USY613), sporulating. Description: CDA2-GFP sporulation assay sensitivity score (z-score vs DMSO controls); higher = stronger inhibition of sporulation, active = hit call of the paper.
The test system of experiment [2] is S. cerevisiae NKY1551 his4x/his4B, sporulating. Description: HIS4 meiotic recombination assay sensitivity score (z-score vs DMSO controls); higher = stronger inhibition of sporulation/recombination, active = hit call of the paper.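 Also: active if sensitivity score above 5.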
The test system of experiment [3] is S. cerevisiae AD1-9 (efflux-pump deficient), vegetative growth in YPD. Put plainly: growth sensitivity score (doubling time z-score vs DMSO controls); higher = slower growth, strongly negative scores also mark growth inhibition (complete suppression), active = hit call of the paper. An outline of the steps:
(§1)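 Saccharomyces cerevisiae strains BY4741 and AD1-9 were seeded in rich medium in microtiter plates at an OD600 of 0.065. Compounds were added at a 1:100 dilution of DMSO stock. Optical density was read every 15 min for 24 hours on a Tecan GENios reader. Average doubling time was the time taken to reach a set generation point divided by generation number, and the growth sensitivity score was (compound mean − DMSO-control mean)/DMSO-control SD, using eight DMSO controls per experiment.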

Experiment [4] deals with S. cerevisiae BY4741 (wild-type), vegetative growth in YPD. The description is as above. An outline of the steps: as §1
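For CDA2-GFP sporulation assay sensitivity score (z-score vs DMSO controls) in this document: active if sensitivity score above 5.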

Turning to `O=c1cnn([C@@H]2O[C@H](CO)[C@@H](O)[C@H]2O)c(=O)[nH]1` [6-Azauridine] (stock concentration (mM, diluted 1:100): 10), the “CDA2-GFP sporulation assay sensitivity score” value in experiment [1] is 0.6 (inactive). Besides, the “HIS4 meiotic recombination assay sensitivity score” value in experiment [2] was -1.27 (inactive). Besides, the values for the growth sensitivity score in experiment [3] and in experiment [4] were 0.13 (inactive) and 0.64 (inactive), respectively.

As for `COc1ccc(CC(C)NCC(O)c2ccc(O)c(NC=O)c2)cc1` (stereo not given) [Formoterol fumarate dihydrate] (stock concentration (mM, diluted 1:100): 7), the “CDA2-GFP sporulation assay sensitivity score” value in experiment [1] was 0.41 (inactive). For the same molecule, the “HIS4 meiotic recombination assay sensitivity score” value in experiment [2] was -1.68 (inactive). The growth sensitivity score in experiment [3] is -0.7 (inactive); in experiment [4], -0.1 (inactive).

On to `CCOC(=O)[C@H](CCc1ccccc1)N[C@@H](C)C(=O)N1[C@H](C(=O)O)C[C@@H]2CCC[C@@H]21` [Ramipril] (stock concentration (mM, diluted 1:100): 10), for which the “CDA2-GFP sporulation assay sensitivity score” value in experiment [1] was 0.92 (inactive). Also, the “HIS4 meiotic recombination assay sensitivity score” value in experiment [2] was -1.04 (inactive). For the same molecule, the growth sensitivity score in experiment [3] is 2.05 (active); in experiment [4], -0.9 (inactive).

On to `C#C[C@]1(O)CC[C@H]2[C@@H]3CCC4=CC(=O)CC[C@@H]4[C@H]3CC[C@@]21CC` [Levonorgestrel] (stock concentration (mM, diluted 1:100): 10), for which, in experiment [1], the “CDA2-GFP sporulation assay sensitivity score” value is 0.19 (inactive). In addition, the “HIS4 meiotic recombination assay sensitivity score” value in experiment [2] is -2.79 (inactive). The growth sensitivity score was -0.41 (inactive) in experiment [3] and 0.89 (inactive) in experiment [4].

On to `CC[N+](C)(CC)CCOC(=O)C(O)(c1ccccc1)C1CCCCC1` (stereo not given) [Oxyphenonium bromide] (stock concentration (mM, diluted 1:100): 10), for which the “CDA2-GFP sporulation assay sensitivity score” value in experiment [1] is 0.76 (inactive). Moreover, the “HIS4 meiotic recombination assay sensitivity score” value in experiment [2] was 1.35 (inactive). In addition, the growth sensitivity score is -1.02 (inactive) in experiment [3] and 0.39 (inactive) in experiment [4].

(Values after the supplement of paper PMC3414501.)
